Only some compounds are listed: those with a hit (about 0.81% of all), similar ones and a draw of the others.
SRC1 inh = inhibits human SRC1 coactivator; HEK293 GAL4-SRC1 luciferase reporter, luminescence; inhibition, % at 3.6 µM; 360,000 tested, 0.12% active; AID 588354;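 active = inhibition above the campaign mean plus 3 SD, with each screening campaign given its own cutoff, cut at about 60% in these data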
LRH-1 inv ag = inverse agonists of human LRH-1 (NR5A2); O00482; HEK293T StAR-luciferase reporter, LRH-1 transfected, 24 h; inhibition, % at 3.6 µM; 360,000 tested, 0.13% active; AID 602396;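 active = inhibition above the mean inhibition of all tested compounds plus 3 SD, cut at about 73% in these data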
Target sequence (O00482 whole entry, looked up): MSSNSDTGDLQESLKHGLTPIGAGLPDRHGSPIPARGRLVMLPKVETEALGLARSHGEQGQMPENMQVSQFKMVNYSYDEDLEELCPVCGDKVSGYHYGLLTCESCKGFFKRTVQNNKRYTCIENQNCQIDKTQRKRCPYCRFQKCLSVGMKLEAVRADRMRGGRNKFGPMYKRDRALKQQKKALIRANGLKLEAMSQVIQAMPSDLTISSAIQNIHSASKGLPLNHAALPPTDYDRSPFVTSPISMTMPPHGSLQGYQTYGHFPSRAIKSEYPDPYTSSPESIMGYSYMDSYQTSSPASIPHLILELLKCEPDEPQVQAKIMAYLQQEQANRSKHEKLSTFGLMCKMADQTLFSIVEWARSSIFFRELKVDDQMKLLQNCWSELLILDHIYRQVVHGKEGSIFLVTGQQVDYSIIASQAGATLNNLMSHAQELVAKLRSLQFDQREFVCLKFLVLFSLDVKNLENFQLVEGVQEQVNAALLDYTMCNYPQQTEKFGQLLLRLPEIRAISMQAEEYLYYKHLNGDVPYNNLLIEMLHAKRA
SRC3 inh = inhibitors of human steroid receptor coactivator 3 (SRC3); Q9Y6Q9; HEK293 GAL4-SRC3 luciferase reporter, luminescence; inhibition, % at 3.6 µM; 360,000 tested, 0.17% active;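 active = inhibition above a per-campaign cutoff, the mean of all compounds plus 3 SD, cut at about 60% in these data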;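 note: higher means less SRC3-driven luciferase light from the GAL4 reporter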
SRC2 inh = inhibits human steroid receptor coactivator 2. HEK293 GAL4-SRC2 luciferase reporter, luminescence. inhibition, % at 9 µM. 370,000 tested, 0.17% active;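 active = inhibition above the mean inhibition of all tested compounds plus 3 SD, set per campaign, cut at about 52% in these data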
COUP-TFII inh = NR2F2 (human) inhibition, primary screen. HEK293T NGFI-A luciferase reporter, luminescence. inhibition, % at 8.6 µM. 370,000 tested, 0.7% active. AID 686940;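 active = inhibition above a per-plate cutoff, mean inhibition of test wells between control levels plus 3 SD, cut at about 38% in these data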;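 note: cells cotransfected with COUP-TFII expression vector driving the NGFI-A reporter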
VP16 Luc counter = inhibits VP16 reporter, flagging COUP-TFII antagonist hits | shares compounds with COUP-TFII inh | HEK293 Gal4-VP16 luciferase reporter, luminescence | inhibition, % at 8.5 µM | 2,500 tested, 25% active; in the data active = inhibition above about 13%
COUP-TFII conf = COUP-TFII (NR2F2) inhibition, confirmation assay; inhibition, % at 8.5 µM; shares compounds with COUP-TFII inh; HEK293 NGFI-A luciferase reporter, luminescence; 2,500 tested, 45% active;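 active = mean inhibition over three repeats above a set limit taken from the earlier primary screen, cut at about 38% in these data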
Numbers stand for hits; – = inactive; · = not tested or not shown.

SMILES	SRC1 inh	LRH-1 inv ag	SRC3 inh	SRC2 inh	COUP-TFII inh	VP16 Luc counter	COUP-TFII conf
CCOC(=O)CC[C@@]1(C(=O)OCC)C[C@@H](CC(=O)N2CCCC2)C(=O)N2CCCC=C21	·	·	·	–	–	·	·
CCC(=O)N(C1=C(NC(C)C)C(=O)c2ccccc2C1=O)C(C)C	–	–	–	–	–	·	·
COC(=O)c1c(-c2ccc(C)cc2)csc1NC(=O)Cc1ccc(OC)c(OC)c1	–	–	–	–	–	·	·
CSc1ccccc1C(=O)Nc1nc2ccccc2[nH]1	–	–	–	–	–	·	·
CC(=O)Nc1ccc(C(=O)N/N=C/c2ccccc2OCc2ccccc2)cc1	–	–	–	–	–	·	·
COc1ccc(Cn2ccc3ccc(-c4ccc5ccn(Cc6ccc(C#N)cc6)c5c4)cc32)cc1	·	·	·	–	–	·	·
COC(=O)c1cc2c(c3c4cc(F)ccc4n(S(=O)(=O)c4ccccc4)c13)C(=O)N(C)C2	·	·	·	–	–	·	·
CCC(O)C1CCN(C(=O)c2cc(COc3ccc4ncccc4c3)on2)CC1 (centres undefined)	–	–	–	–	72	–	63
C[C@H]1C2CC(OC(=O)NCc3ccccc3)C(C2)[C@H]2CCCCN21 (some centres undefined)	·	·	·	–	–	·	·
CCc1cc(OCCN(C)C)ccc1Cl	–	–	–	–	–	·	·
Cn1nc(C(C)(C)C)cc1C(=O)NCc1ccc2c(c1)OCO2	–	–	–	–	60	–	50
CCN(CC)S(=O)(=O)c1ccc(NC(=O)c2ccc(N(C)S(C)(=O)=O)cc2)cc1	–	–	–	–	68	–	53
CCCCCC[n+]1ccccc1/C=C/c1ccc(N(C)C)cc1	71.5	98.4	82.2	–	92.2	25.1	89.3
CC(C)(C)c1ccc(CNc2nc(-c3ccccn3)nnc2-c2ccccc2)cc1	·	·	·	·	49	–	–
Cc1cc(C)c(C)c(S(=O)(=O)N2CCN(c3ncnc4ccccc34)CC2)c1C	–	–	–	–	–	·	·
COC(=O)[C@]12C[C@H](CC(=O)N3CCC(c4ccccc4)CC3)C(=O)N(Cc3ccc(Cl)cc3Cl)C1=C[C@H](C(C)C)O[C@@H]2C1CC1	·	·	·	–	–	·	·
COc1cc(C2CC(=O)c3c([nH]c(C(=O)OCCOC(C)C)c3C)C2)cc(OC)c1OC (centres undefined)	–	–	–	–	76	–	–
Cc1ccc(-n2c(SC/C=C/c3ccccc3)nnc2-c2ccco2)cc1	·	·	·	–	–	·	·
COC(=O)[C@]12C[C@H](CC(=O)NCc3ccc(C)o3)C(=O)N(CCc3ccc(OC)c(OC)c3)C1=C[C@H](C(C)(C)C)O[C@@H]2C	·	·	·	–	–	·	·
COCCn1c(C)cc(C(=O)CSc2nc3ccccc3o2)c1C	–	–	–	–	–	·	·
Cc1cc(C2=NNC(=NC3CCCCC3)SC2)c(C)n1-c1c(C)n(C)n(-c2ccccc2)c1=O	–	–	–	–	–	·	·
O=C(Nc1ccc(S(=O)(=O)N2CCCC2)cc1)c1ccc(CN2CCOCC2)cc1	–	–	–	–	63	–	48
C=CCN1[C@H](C)COc2cc(N3CCSCC3)ccc2S1(=O)=O	·	·	·	–	–	·	·
COc1ccc(CC2C(=O)NC(C)C(=O)N(C)C3Cc4ccc(cc4)Oc4cc(ccc4O)CC(C(=O)NC(C)C(=O)NC(C)C(=O)N2C)N(C)C3=O)cc1 (centres undefined)	93.5	97.8	93.8	76.1	87.8	19.5	81.8
CCOC(=O)c1c(-c2ccccc2)csc1NC(=O)CSc1nc(N)cc(N)n1	–	–	–	–	61	–	–
SMILES	SRC1 inh	LRH-1 inv ag	SRC3 inh	SRC2 inh	COUP-TFII inh	VP16 Luc counter	COUP-TFII conf
CC1(C(=O)Nc2ccc3[nH]ncc3c2)CCN1C(=O)Cc1ccc(-c2ccccc2)cc1 (centres undefined)	–	–	–	–	47	–	–
CCNc1nc(-c2sc(NC(=O)C(C)(C)C)nc2C)c(-n2cc(-c3ccccc3)nn2)s1	·	–	·	–	66	–	41
O=C(NCC(c1ccccc1)c1ccccc1)[C@H](Cc1c[nH]c2ccccc12)NC1(C(=O)NC2CCCCC2)CCN(Cc2ccccc2)CC1	·	·	·	·	–	·	·
CCOC(=O)C1=C(C)N(Cc2ccccc2)C(=O)NC1c1ccccc1OS(=O)(=O)c1ccccc1[N+](=O)[O-] (centres undefined)	–	–	–	–	47	–	–
Cc1ccc(C(=O)Nc2sc(C)c(-c3ccccc3)c2C(N)=O)cc1[N+](=O)[O-]	–	–	–	–	56	27	84
Nc1[nH]n(-c2ccccc2)c(=O)c1N=Nc1ccc(F)cc1	·	·	·	–	–	·	·
O=C(C(=Cc1ccccc1)CN1CCCCC1)c1ccccc1	–	77.3	–	–	51.6	72.3	95.2
COCCn1c(C)cc(C2=NNC(=Nc3ccccc3F)SC2)c1C	83.8	87.1	85.0	84.1	90.0	35.7	80.5
ON=C1c2cc(OCCN3CCCCC3)ccc2-c2ccc(OCCN3CCCCC3)cc21	–	–	–	·	·	·	·
COc1cccc(/C=C2\SC(=S)N(CCC(=O)N3CCCCC3CCO)C2=O)c1 (centres undefined)	–	–	–	–	–	·	·
Cc1ccc(C(=O)N2CCC[C@@H]2C(=O)N2CCC[C@@H]2C(=O)NCc2ccccc2)cc1	·	·	·	–	–	·	·
COc1ccc2[nH]c3c(NCCCOC(C)C)ncnc3c2c1	–	–	–	–	–	·	·
COc1ccc(C(C(=O)N(C)C2CCCC2)N(Cc2ccc(F)cc2)C(=O)c2ncn[nH]2)cc1OC (centres undefined)	·	·	·	–	–	·	·
CCOC(=O)N1CCN(C(=O)CSCC(=O)Nc2nc(-c3ccc(-c4ccccc4)cc3)cs2)CC1	–	–	–	–	68	–	71
NS(=O)(=O)c1ccc(NC(=S)N2CCN(c3ccc(Cl)c(Cl)c3)CC2)cc1	–	–	–	–	37.9	13.2	–
CN(CCCOC(=O)c1cc2ccccc2o1)C1CN(Cc2cn(Cc3ccccc3Cl)nn2)S(=O)(=O)C1 (centres undefined)	·	·	·	–	–	·	·
COc1cc2c(cc1OC)C(c1ccc(-c3ccc(Cl)c(Cl)c3)o1)=NCC2	–	–	–	–	51	–	46
COc1cc(CNc2ccc(CNc3ncn[nH]3)cc2)ccc1OCC(=O)NC(C)(C)C	–	–	–	–	42	–	–
COc1cccc(/C=C2\SC(=S)N(CCCC(=O)N3CCCCC3CCO)C2=O)c1 (centres undefined)	–	–	–	–	39	31	–
CN(C)c1ccc(/C=C/c2nc3ccccc3s2)cc1	–	–	64	54	69	52	82
CCCN1CCN(C(=O)c2cc(COc3ccc4ncccc4c3)on2)CC1	–	–	–	–	–	·	·
Fc1ccc(CC2CCN(c3ncnc4sccc34)CC2)cc1	·	·	·	·	73.9	–	53.5
Cc1ccc2c(c1)nnn2C1CCN(S(=O)(=O)c2ccc(C(=O)N3C(C)CCCC3C)cc2)CC1 (centres undefined)	–	–	–	–	42	–	55
O=C1CCc2cc(S(=O)(=O)N3CCN(Cc4cccc5c4OCO5)CC3)ccc2N1	·	·	·	–	–	·	·
c1csc(CCNc2ncnc3sc4c(c23)CCC4)c1	–	–	–	–	67.1	–	46.0
Cn1c(=O)c2c(nc(CN3CCc4ccccc4C3)n2CC(=O)c2ccccc2)n(C)c1=O	–	–	–	–	–	·	·

Compound activity: PubChem BioAssay, The Scripps Research Institute Molecular Screening Center
